Measurements as given in publication PMC12820563, “FoxP3 forms a head-to-head dimer in vivo and stabilizes its multimerization on adjacent microsatellites”.
Over roughly 16,000 sequences, “rpm ratio (pull-down/input)” has its median near 0.94; the highest 2% begin near 1.7. This excerpt belongs to a sample that is enriched for the highest values.

What follows are sequences tested against T1, MBP-FoxP1dN (Mus musculus, UniProt P58462 326-579) (assay: PD-seq (MBP pull-down with sequencing); 20 mM Tris-HCl pH 7.5, 100 mM NaCl, 1.5 mM MgCl2, 0.4 uM protein, 0.1 uM dsDNA library, 30 min, room temperature, amylose pull-down; high values mean tight binding). Details: protein: recombinant; tags: His6-MBP; chain copies: 2; dsDNA, one strand shown.
T1 sequence: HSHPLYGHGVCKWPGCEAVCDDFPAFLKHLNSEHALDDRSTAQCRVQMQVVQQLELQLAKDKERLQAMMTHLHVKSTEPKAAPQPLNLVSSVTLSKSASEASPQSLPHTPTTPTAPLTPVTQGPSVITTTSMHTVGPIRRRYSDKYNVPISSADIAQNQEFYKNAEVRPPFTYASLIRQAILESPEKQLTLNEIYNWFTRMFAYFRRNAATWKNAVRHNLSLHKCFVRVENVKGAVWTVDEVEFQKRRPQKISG
Method in brief: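 In Tris pH 7.5 buffer with NaCl and MgCl2, 0.4 µM His6-MBP-tagged mouse FoxP3 or FoxP1 fragment lacking the N-terminus, from E. coli, met 0.1 µM Klenow-filled double-stranded degenerate DNA library for 30 min at room temperature. Three washes on amylose resin followed capture of the complexes, then proteinase K release of DNA, PCR barcoding and Illumina sequencing. Binding is taken as pooled-replicate reads-per-million enrichment of pull-down relative to input.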

Sequence	binding signal
GATGATTGTTCTCCCAGCTGATGAATTATACAGCTCGAGTAAACAAATTTTCCTAATCTTTCTGTTCAAGCGCCATCTAC	1.03 RPM ratio (pull-down/input)
GATGATTGTTCTCCCAGCTGATGAATTGATATTGTCGAGTAAACAAATTTTCCTAATCTTTCTGTTCAAGCGCCATCTAC	2.35 RPM ratio (pull-down/input)
GATGATTGTTCTCCCAGCTGATGAATTGAACTAATCGAGTAAACAAATTTTCCTAATCTTTCTGTTCAAGCGCCATCTAC	0.992 RPM ratio (pull-down/input)
GATGATTGTTCTCCCAGCTGATGAATTCCGACACTCGAGTAAACAAATTTTCCTAATCTTTCTGTTCAAGCGCCATCTAC	0.88 RPM ratio (pull-down/input)
GATGATTGTTCTCCCAGCTGATGAATTTTTGATGTCGAGTAAACAAATTTTCCTAATCTTTCTGTTCAAGCGCCATCTAC	1.3 RPM ratio (pull-down/input)
GATGATTGTTCTCCCAGCTGATGAATTATCTTGGTCGAGTAAACAAATTTTCCTAATCTTTCTGTTCAAGCGCCATCTAC	0.937 RPM ratio (pull-down/input)
GATGATTGTTCTCCCAGCTGATGAATTTCAAAGTTCGAGTAAACAAATTTTCCTAATCTTTCTGTTCAAGCGCCATCTAC	0.792 RPM ratio (pull-down/input)
GATGATTGTTCTCCCAGCTGATGAATTGTATCTGTCGAGTAAACAAATTTTCCTAATCTTTCTGTTCAAGCGCCATCTAC	1.08 RPM ratio (pull-down/input)
GATGATTGTTCTCCCAGCTGATGAATTGCGATGCTCGAGTAAACAAATTTTCCTAATCTTTCTGTTCAAGCGCCATCTAC	1.2 RPM ratio (pull-down/input)
GATGATTGTTCTCCCAGCTGATGAATTAATGTCCTCGAGTAAACAAATTTTCCTAATCTTTCTGTTCAAGCGCCATCTAC	0.913 RPM ratio (pull-down/input)
GATGATTGTTCTCCCAGCTGATGAATTGTTTACCTCGAGTAAACAAATTTTCCTAATCTTTCTGTTCAAGCGCCATCTAC	2.65 RPM ratio (pull-down/input)
GATGATTGTTCTCCCAGCTGATGAATTGTTTGGTTCGAGTAAACAAATTTTCCTAATCTTTCTGTTCAAGCGCCATCTAC	1.81 RPM ratio (pull-down/input)
GATGATTGTTCTCCCAGCTGATGAATTTAGGCTATCGAGTAAACAAATTTTCCTAATCTTTCTGTTCAAGCGCCATCTAC	0.955 RPM ratio (pull-down/input)
GATGATTGTTCTCCCAGCTGATGAATTGACATTATCGAGTAAACAAATTTTCCTAATCTTTCTGTTCAAGCGCCATCTAC	1.5 RPM ratio (pull-down/input)
GATGATTGTTCTCCCAGCTGATGAATTACGGGCATCGAGTAAACAAATTTTCCTAATCTTTCTGTTCAAGCGCCATCTAC	1.11 RPM ratio (pull-down/input)
GATGATTGTTCTCCCAGCTGATGAATTTAGTTTTTCGAGTAAACAAATTTTCCTAATCTTTCTGTTCAAGCGCCATCTAC	1.19 RPM ratio (pull-down/input)
GATGATTGTTCTCCCAGCTGATGAATTAATAATCTCGAGTAAACAAATTTTCCTAATCTTTCTGTTCAAGCGCCATCTAC	1.06 RPM ratio (pull-down/input)
GATGATTGTTCTCCCAGCTGATGAATTTTTTATATCGAGTAAACAAATTTTCCTAATCTTTCTGTTCAAGCGCCATCTAC	1.08 RPM ratio (pull-down/input)
GATGATTGTTCTCCCAGCTGATGAATTGTTGCTCTCGAGTAAACAAATTTTCCTAATCTTTCTGTTCAAGCGCCATCTAC	1.39 RPM ratio (pull-down/input)
GATGATTGTTCTCCCAGCTGATGAATTGTTGACTTCGAGTAAACAAATTTTCCTAATCTTTCTGTTCAAGCGCCATCTAC	2.11 RPM ratio (pull-down/input)
GATGATTGTTCTCCCAGCTGATGAATTCTTGTTATCGAGTAAACAAATTTTCCTAATCTTTCTGTTCAAGCGCCATCTAC	2.09 RPM ratio (pull-down/input)

Sequence	binding signal
GATGATTGTTCTCCCAGCTGATGAATTCCTGTTTTCGAGTAAACAAATTTTCCTAATCTTTCTGTTCAAGCGCCATCTAC	2.04 RPM ratio (pull-down/input)
GATGATTGTTCTCCCAGCTGATGAATTCTTTGCATCGAGTAAACAAATTTTCCTAATCTTTCTGTTCAAGCGCCATCTAC	1.26 RPM ratio (pull-down/input)
GATGATTGTTCTCCCAGCTGATGAATTTTTTAGCTCGAGTAAACAAATTTTCCTAATCTTTCTGTTCAAGCGCCATCTAC	0.853 RPM ratio (pull-down/input)
GATGATTGTTCTCCCAGCTGATGAATTCTGAATATCGAGTAAACAAATTTTCCTAATCTTTCTGTTCAAGCGCCATCTAC	0.974 RPM ratio (pull-down/input)
GATGATTGTTCTCCCAGCTGATGAATTTTGACAATCGAGTAAACAAATTTTCCTAATCTTTCTGTTCAAGCGCCATCTAC	1.26 RPM ratio (pull-down/input)
GATGATTGTTCTCCCAGCTGATGAATTCCTGAACTCGAGTAAACAAATTTTCCTAATCTTTCTGTTCAAGCGCCATCTAC	0.79 RPM ratio (pull-down/input)
GATGATTGTTCTCCCAGCTGATGAATTATTGACATCGAGTAAACAAATTTTCCTAATCTTTCTGTTCAAGCGCCATCTAC	2 RPM ratio (pull-down/input)
GATGATTGTTCTCCCAGCTGATGAATTGGTGCATTCGAGTAAACAAATTTTCCTAATCTTTCTGTTCAAGCGCCATCTAC	1.35 RPM ratio (pull-down/input)
GATGATTGTTCTCCCAGCTGATGAATTTGGTACGTCGAGTAAACAAATTTTCCTAATCTTTCTGTTCAAGCGCCATCTAC	0.997 RPM ratio (pull-down/input)
GATGATTGTTCTCCCAGCTGATGAATTTTGTTGTTCGAGTAAACAAATTTTCCTAATCTTTCTGTTCAAGCGCCATCTAC	2.84 RPM ratio (pull-down/input)
GATGATTGTTCTCCCAGCTGATGAATTGTTGACATCGAGTAAACAAATTTTCCTAATCTTTCTGTTCAAGCGCCATCTAC	2.54 RPM ratio (pull-down/input)
GATGATTGTTCTCCCAGCTGATGAATTTGTTTCATCGAGTAAACAAATTTTCCTAATCTTTCTGTTCAAGCGCCATCTAC	1.33 RPM ratio (pull-down/input)
GATGATTGTTCTCCCAGCTGATGAATTATCCATTTCGAGTAAACAAATTTTCCTAATCTTTCTGTTCAAGCGCCATCTAC	0.915 RPM ratio (pull-down/input)
GATGATTGTTCTCCCAGCTGATGAATTCTCCTTGTCGAGTAAACAAATTTTCCTAATCTTTCTGTTCAAGCGCCATCTAC	0.774 RPM ratio (pull-down/input)
GATGATTGTTCTCCCAGCTGATGAATTGCAACCATCGAGTAAACAAATTTTCCTAATCTTTCTGTTCAAGCGCCATCTAC	1.45 RPM ratio (pull-down/input)
GATGATTGTTCTCCCAGCTGATGAATTGAGAGTCTCGAGTAAACAAATTTTCCTAATCTTTCTGTTCAAGCGCCATCTAC	0.741 RPM ratio (pull-down/input)
GATGATTGTTCTCCCAGCTGATGAATTCATCGTCTCGAGTAAACAAATTTTCCTAATCTTTCTGTTCAAGCGCCATCTAC	0.784 RPM ratio (pull-down/input)
GATGATTGTTCTCCCAGCTGATGAATTCTTCATGTCGAGTAAACAAATTTTCCTAATCTTTCTGTTCAAGCGCCATCTAC	0.907 RPM ratio (pull-down/input)
GATGATTGTTCTCCCAGCTGATGAATTTTTGTGGTCGAGTAAACAAATTTTCCTAATCTTTCTGTTCAAGCGCCATCTAC	1.23 RPM ratio (pull-down/input)
GATGATTGTTCTCCCAGCTGATGAATTGACAACATCGAGTAAACAAATTTTCCTAATCTTTCTGTTCAAGCGCCATCTAC	2.29 RPM ratio (pull-down/input)
GATGATTGTTCTCCCAGCTGATGAATTGTTAAACTCGAGTAAACAAATTTTCCTAATCTTTCTGTTCAAGCGCCATCTAC	1.1 RPM ratio (pull-down/input)

Sequence	binding signal
GATGATTGTTCTCCCAGCTGATGAATTTATTTAGTCGAGTAAACAAATTTTCCTAATCTTTCTGTTCAAGCGCCATCTAC	1.76 RPM ratio (pull-down/input)
GATGATTGTTCTCCCAGCTGATGAATTTATTTTCTCGAGTAAACAAATTTTCCTAATCTTTCTGTTCAAGCGCCATCTAC	1.77 RPM ratio (pull-down/input)
GATGATTGTTCTCCCAGCTGATGAATTTTTTTCCTCGAGTAAACAAATTTTCCTAATCTTTCTGTTCAAGCGCCATCTAC	0.754 RPM ratio (pull-down/input)
GATGATTGTTCTCCCAGCTGATGAATTGTTTCTGTCGAGTAAACAAATTTTCCTAATCTTTCTGTTCAAGCGCCATCTAC	1.25 RPM ratio (pull-down/input)
GATGATTGTTCTCCCAGCTGATGAATTATTGTCGTCGAGTAAACAAATTTTCCTAATCTTTCTGTTCAAGCGCCATCTAC	1.56 RPM ratio (pull-down/input)
GATGATTGTTCTCCCAGCTGATGAATTGACAATATCGAGTAAACAAATTTTCCTAATCTTTCTGTTCAAGCGCCATCTAC	1.86 RPM ratio (pull-down/input)
GATGATTGTTCTCCCAGCTGATGAATTTTCTTATTCGAGTAAACAAATTTTCCTAATCTTTCTGTTCAAGCGCCATCTAC	0.953 RPM ratio (pull-down/input)
GATGATTGTTCTCCCAGCTGATGAATTAGTTCTGTCGAGTAAACAAATTTTCCTAATCTTTCTGTTCAAGCGCCATCTAC	0.873 RPM ratio (pull-down/input)
GATGATTGTTCTCCCAGCTGATGAATTTGATTGGTCGAGTAAACAAATTTTCCTAATCTTTCTGTTCAAGCGCCATCTAC	0.963 RPM ratio (pull-down/input)
GATGATTGTTCTCCCAGCTGATGAATTTGTAATGTCGAGTAAACAAATTTTCCTAATCTTTCTGTTCAAGCGCCATCTAC	1.26 RPM ratio (pull-down/input)
GATGATTGTTCTCCCAGCTGATGAATTATGCGATTCGAGTAAACAAATTTTCCTAATCTTTCTGTTCAAGCGCCATCTAC	1.06 RPM ratio (pull-down/input)
GATGATTGTTCTCCCAGCTGATGAATTATCGATATCGAGTAAACAAATTTTCCTAATCTTTCTGTTCAAGCGCCATCTAC	1.08 RPM ratio (pull-down/input)
GATGATTGTTCTCCCAGCTGATGAATTTGGTTGGTCGAGTAAACAAATTTTCCTAATCTTTCTGTTCAAGCGCCATCTAC	0.868 RPM ratio (pull-down/input)
GATGATTGTTCTCCCAGCTGATGAATTATTGTGGTCGAGTAAACAAATTTTCCTAATCTTTCTGTTCAAGCGCCATCTAC	1.51 RPM ratio (pull-down/input)
GATGATTGTTCTCCCAGCTGATGAATTCTGTTTCTCGAGTAAACAAATTTTCCTAATCTTTCTGTTCAAGCGCCATCTAC	1.14 RPM ratio (pull-down/input)
GATGATTGTTCTCCCAGCTGATGAATTGTATGACTCGAGTAAACAAATTTTCCTAATCTTTCTGTTCAAGCGCCATCTAC	0.974 RPM ratio (pull-down/input)
GATGATTGTTCTCCCAGCTGATGAATTAAACATATCGAGTAAACAAATTTTCCTAATCTTTCTGTTCAAGCGCCATCTAC	1.4 RPM ratio (pull-down/input)
GATGATTGTTCTCCCAGCTGATGAATTAAAATATTCGAGTAAACAAATTTTCCTAATCTTTCTGTTCAAGCGCCATCTAC	1.1 RPM ratio (pull-down/input)
GATGATTGTTCTCCCAGCTGATGAATTTTCACATTCGAGTAAACAAATTTTCCTAATCTTTCTGTTCAAGCGCCATCTAC	0.987 RPM ratio (pull-down/input)
GATGATTGTTCTCCCAGCTGATGAATTCGTCAGTTCGAGTAAACAAATTTTCCTAATCTTTCTGTTCAAGCGCCATCTAC	0.905 RPM ratio (pull-down/input)
GATGATTGTTCTCCCAGCTGATGAATTAATGTTATCGAGTAAACAAATTTTCCTAATCTTTCTGTTCAAGCGCCATCTAC	1.95 RPM ratio (pull-down/input)
